Reference: PubChem BioAssay AID602376 (Johns Hopkins Ion Channel Center, 2012)
Results with a measured potency or affinity are listed apart. Inconclusive results are not listed. The source made the active and inactive calls.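 How the source made its calls: active means raises choline transporter activity at one or more tested doses and gives a fitted dose-response curve; inconclusive means no clear call, values can overlap the other calls; inactive means no choline transporter activation at any dose, or no curve.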

biological target: High affinity choline transporter 1 (Homo sapiens) (UniProt Q9GZV3); assay: human choline transporter potentiators, potency – cell-based, 10-point CRC, membrane potential dye, dose response (AID 602376); settings: HEK293-CHT, choline-induced membrane potential dye, cells express CHT LV-AA mutant; series mostly up to 67 µM
Sequence (Q9GZV3 whole entry, looked up): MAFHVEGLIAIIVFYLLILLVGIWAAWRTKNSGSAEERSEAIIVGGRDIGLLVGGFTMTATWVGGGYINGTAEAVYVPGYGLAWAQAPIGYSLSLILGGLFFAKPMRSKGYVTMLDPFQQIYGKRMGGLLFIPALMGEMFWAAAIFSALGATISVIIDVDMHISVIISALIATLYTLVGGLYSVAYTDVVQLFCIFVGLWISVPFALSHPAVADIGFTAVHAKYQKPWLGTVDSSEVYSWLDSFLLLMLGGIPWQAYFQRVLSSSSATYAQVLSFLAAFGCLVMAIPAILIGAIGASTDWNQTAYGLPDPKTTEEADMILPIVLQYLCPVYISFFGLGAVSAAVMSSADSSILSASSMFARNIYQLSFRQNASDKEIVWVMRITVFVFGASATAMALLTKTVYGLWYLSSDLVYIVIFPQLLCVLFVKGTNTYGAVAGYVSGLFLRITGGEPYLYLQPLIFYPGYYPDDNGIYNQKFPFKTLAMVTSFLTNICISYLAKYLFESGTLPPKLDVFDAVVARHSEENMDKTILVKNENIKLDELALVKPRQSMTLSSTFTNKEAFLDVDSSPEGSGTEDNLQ

outcome, inactive:
CC(=O)N1CCN(c2ccccc2NC(=O)COc2cc(C)ccc2C(C)C)CC1
O=C(NCC(c1ccco1)N1CCc2ccccc2C1)c1cccc(F)c1 (stereo not given)
Cc1cccc2cc3c(N)c(C(=O)N4CCc5ccccc54)sc3nc12
CC1(C)Cc2c(sc3nc4n(c(=N)c23)CCC4)CO1
CCN1C(N(C)CCc2cccs2)=N[C@@H](c2ccccc2)C(C(=O)OC)=C1C
CCOC(=O)C1(Cc2ccccc2C(F)(F)F)CCN(Cc2ccon2)CC1
CC(C)CCOC(=O)/C(=C/c1ccco1)NC(=O)/C=C/c1ccccc1
CN(Cc1ccc(F)cc1)C(=O)C(c1ccccc1)c1ccccc1
O=C1N(Cc2cccc(Cl)c2)C[C@@H]2C[C@@H](c3ccsc3)N3CCC[C@@]123
Cc1ccc(S(=O)(=O)c2nc(-c3ccco3)oc2SC(C)C)cc1
COc1cccc(-c2cn(C[C@H]3CC[C@@H]([C@@H]4CC[C@H](Cn5cc(-c6cccc(OC)c6)nn5)O4)O3)nn2)c1
CCCC12CN(C(=O)c3ccc([N+](=O)[O-])cc3)CC(C)(CN(C(=O)c3ccc([N+](=O)[O-])cc3)C1)C2=O
COc1cc(-c2noc(C)c2C#Cc2ccccn2)cc(OC)c1OC
COC(=O)C1=C(C)N(Cc2ccccc2)C(=NCC(C)C)N[C@H]1c1ccccc1
COc1ccc(C(=O)CSc2nnc(CNC(=O)c3ccco3)n2C)cc1
CC(Sc1nnc(-c2ccc(Cl)cc2Cl)n1Cc1ccccc1)C(=O)Nc1nccs1 (stereo not given)
CCOC(=O)C1(CCc2ccccc2)CCN(Cc2cc(OC)c(OC)cc2OC)CC1
O=C(NC1CCCC1)C(c1ccsc1)N(Cc1ccco1)C(=O)Cc1cccs1 (stereo not given)
CCC(C)(C)C1CCc2nc3ccccc3c(C(=O)OC(C)C(=O)Nc3c(C)n(C)n(-c4ccccc4)c3=O)c2C1 (stereo not given)
CCCCn1c(N)c(N(CCC(C)C)C(=O)c2ccc(COc3ccccc3)o2)c(=O)[nH]c1=O
COc1ccc(N2CCN(c3oc(COc4ccccc4)nc3C#N)CC2)cc1
CC(Sc1ccc(Cl)cc1)C(=O)Nc1ccccc1-c1ccccc1 (stereo not given)
CCCC(c1nnnn1Cc1ccco1)N1CCN(c2cc(Cl)ccc2C)CC1 (stereo not given)
CCN1C(=NCc2ccccc2)N[C@@H](c2ccccc2)[C@H](C(=O)OC)[C@H]1C
CCOc1cc(NC(=O)c2ccco2)c(OCC)cc1NC(=O)c1ccco1
O=C(NCCC1=CCCCC1)C1CCN(Cc2cnn(-c3ccccc3)c2-n2cccc2)CC1
Cc1ccc(-c2c(C(=O)N(C)Cc3ccccc3)oc(=O)c3ccccc23)cc1
COc1ccc(-c2noc(CSc3nc4ccccc4c(=O)n3-c3ccccc3)n2)cc1OC
NCCCC[C@H]1CN=C(N)N1CCCCC1CCCCC1
C=CCN1C(c2ccc(OCC)cc2)=CS/C1=C(\C#N)c1nnc2n1CCCCC2
CCc1ccc(OCC(=O)N/N=C/c2cc([N+](=O)[O-])ccc2N2CCOCC2)cc1
COc1ccc(-c2c3c(=O)n(C)c(=O)n(C)c3cn2C2CCCCC2)cc1
COC(=O)c1ccccc1NC(=O)CN1CCN(C23CC4CC(CC(C4)C2)C3)CC1
CCC(C)c1ccccc1N1CC(C(=O)Nc2ccccc2N2CCCC2)CC1=O (stereo not given)
O=C(COc1ccccc1)NCC(c1ccco1)N1CCN(c2ccccc2)CC1 (stereo not given)
CCc1ccc(CN(C)C(=O)CCc2nc3ccccc3n(-c3ccc(OC)cc3)c2=O)cc1
Cn1c(=O)c(=O)n(C)c2cc(S(=O)(=O)N3CCC(N4CCCCC4)CC3)ccc21
Cc1ccnc2nc(C(=O)Nc3nccs3)nn12
O=C(Nc1cccc(Cl)c1N1CCOCC1)c1cc([N+](=O)[O-])ccc1N1CCOCC1
COc1ccc(NC(=O)C(c2ccccc2)N2CCN(c3ccccn3)CC2)cc1Cl (stereo not given)
